# A selection: hits, their analogues and other compounds. The true share with any hit is near 6%.
# D1 PAM: potentiators of human D1 dopamine receptor. P21728. HEK293 TREx D1 cells, calcium flux, dopamine EC20 potentiation. potentiation, % at 10 µM. actives 0.036% (n = 360,000); in the data active = potentiation above about 30%
# Target sequence (P21728 whole entry, looked up): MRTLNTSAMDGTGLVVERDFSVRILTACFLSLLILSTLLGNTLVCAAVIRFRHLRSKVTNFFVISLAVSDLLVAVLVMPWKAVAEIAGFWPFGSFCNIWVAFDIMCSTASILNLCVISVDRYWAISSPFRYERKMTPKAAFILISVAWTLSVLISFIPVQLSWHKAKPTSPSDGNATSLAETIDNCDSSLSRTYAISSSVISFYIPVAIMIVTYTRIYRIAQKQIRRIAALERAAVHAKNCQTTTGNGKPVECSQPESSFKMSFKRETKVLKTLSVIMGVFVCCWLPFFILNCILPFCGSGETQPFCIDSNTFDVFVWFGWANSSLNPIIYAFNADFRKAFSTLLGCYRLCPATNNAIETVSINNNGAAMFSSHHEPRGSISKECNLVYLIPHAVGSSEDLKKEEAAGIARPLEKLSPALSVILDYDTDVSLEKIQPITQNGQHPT
# D1 agonist: agonists of human D1 dopamine receptor; HEK293 T-REx D1 cells, calcium flux, agonist mode; activation, % at 2 µM; actives 1% (n = 360,000); AID 504660; in the data active = activation above about 30%
#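 Agonism was scored from calcium flux recorded over 180 s (1 read/s) after pintool compound addition, following a 10-cycle baseline. Cells were inducible force-coupled HEK293 TREx D1, plated overnight at 30 C and loaded with no-wash calcium dye.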
# DRD3 antagonist: blocks the human D3 dopamine receptor | max response, negative = inhibition, % | actives 2.5% (n = 360,000) | D3R cells, DiscoveRx beta-arrestin luminescence, antagonist mode; stronger effect = lower value | AID 652054 | P35462; in the data active = max response below about -50%; inconclusive = no clear call, values can overlap the other calls
#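 Cells plated overnight at 1500 cells/well, then exposed to library compounds with dopamine controls for 90 minutes at 37 degrees C. DiscoveRx reagent added for 30–60 minutes at room temperature; luminescence read, quantitative HTS format.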
# D1 antagonist: human D1 dopamine receptor antagonism. actives 3.2% (n = 360,000). activity change, negative = inhibition, % at 10 µM. HEK293 TREx D1 cells, calcium flux, dopamine EC80; stronger effect = lower value; in the data active = activity change below about -30%
#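 Tetracycline-induced HEK293 Trex D1 cells, force-coupled to calcium, dye-loaded; compounds added and read 180 s, then EC80 dopamine added and calcium flux tracked kinetically another 180 s.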
# DRD3 agonist: D3 dopamine receptor (human) agonism | P35462 | D3R DiscoveRx beta-arrestin cells, luminescence, 90 min | max activation, % | actives 0.58% (n = 410,000) | AID 652048; in the data active = max activation above about 30%
#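 Agonist-mode cell screen: cells plated at 1500/well and incubated overnight at 37 °C, then exposed to library compounds for 90 min at 37 °C. Detection reagent was added for 30–60 min at room temperature, and luminescence was read.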
# Hits are given with their value; i = inactive; ? = inconclusive; nt = not tested or not shown.
SMILES,D1 PAM,D1 agonist,DRD3 antagonist,D1 antagonist,DRD3 agonist
Cc1ccc(-c2noc(CCCC(=O)Nc3cccnc3)n2)cc1,i,i,i,-34,i
CCNC(=O)C(C)Oc1ccc(Cl)cc1Cl (stereo unspecified),i,i,i,i,i
N#CCc1nn(Cc2ccc(F)cc2)c(=O)c2ccccc12,i,i,i,-32,i
Cc1nc(-c2ccccc2)sc1-c1ccc(SCC(=O)Nc2ccccc2)nn1,i,i,nt,i,i
CCCCCCC[C@@H](C/C=C/CCC(=O)O)OC,nt,nt,i,nt,i
COC(=O)c1c(-c2ccc(OC)cc2)sc2ccc(-c3ccc4c(c3)OCO4)cc12,nt,nt,i,nt,i
COc1cc(C(CCN2CCN(c3ccccc3)CC2)c2c(OC)cc(OC)c3c(C)cc(=O)oc23)cc(OC)c1OC (stereo unspecified),i,i,-120.5,-81.2,i
COc1ccc(N2CCN(CC(O)COC(c3ccccc3)c3ccccc3)CC2)cc1 (stereo unspecified),i,i,i,i,i
N#Cc1ccc(CSCC(=O)O)cc1,i,i,i,i,i
Fc1ccc(-c2cc(C(F)(F)F)nc(NCC3CCCO3)n2)cc1 (stereo unspecified),i,32,i,i,i
O=c1c2c(-c3ccccc3)csc2ncn1/N=C/c1cccc([N+](=O)[O-])c1O,i,i,-52,i,i
O=C(NNc1ncc(C(F)(F)F)cc1Cl)c1ccc(Cl)c(Cl)c1,i,i,i,i,i
CCN(CC)CCCNC(=O)/C(=C\c1cccn1C)NC(=O)c1cccs1,i,i,i,i,i
O=C(N/N=C1/CCSC1)c1cc(Br)ccc1O,i,i,i,-39.7,i
COc1cc(OC)cc(-c2sc3ccc(OC)cc3c2C#CC(C)(C)O)c1,i,i,i,nt,36
Cc1ccccc1Cn1c(COc2ccc(Cl)cc2)nc2ccccc21,i,62,nt,-65,i
O=S(=O)(Nc1ccc(N2CCOCC2)nn1)c1ccccc1,i,i,i,-47,i
Cc1ccsc1C(=O)Nc1n[nH]c(C(F)(F)F)n1,i,i,i,i,i
COc1cc(/C=N\NC(=O)CC#N)ccc1OC/C=C/c1ccccc1,i,i,i,-38,i
Cc1cc(C)c2c(CC(=O)Nc3ccc(S(=O)(=O)N4CCCCC4)cc3)coc2c1,i,i,nt,i,i
CCOC(=O)C1=C(CN(CC)Cc2ccccc2)NC(=O)NC1c1ccc(OC(C)C)cc1 (stereo unspecified),i,i,nt,-45,i
Cc1ccc(CSc2ncc(Cl)c(C(=O)NCc3ccccc3)n2)cc1,i,i,nt,i,i
Cn1c(C(=O)NCc2ccccc2F)cc2cc(S(=O)(=O)N3CCCCC3)ccc21,i,i,nt,i,i
O=C(NC(CO)(CO)CO)c1coc(=O)c(Br)c1,i,i,i,i,i
N#C/C(=C\c1ccc(-c2cccc(Cl)c2)o1)C(=O)Nc1cccc2cccnc12,i,i,-51,i,i
SMILES,D1 PAM,D1 agonist,DRD3 antagonist,D1 antagonist,DRD3 agonist
Cc1cc(=O)oc2cc(OCCc3ccccc3)ccc12,i,i,i,i,i
N#Cc1nc(-c2ccccc2)oc1NCCN1CCCCC1,i,i,-72.3,i,i
Cc1nn(CC(=O)NCCc2ccco2)c(=O)c2nn(-c3ccccc3)c(C)c12,i,i,i,i,i
O=C1CCCN1c1cc(Cl)cc(Cl)c1,i,i,-55,i,i
COc1ccccc1CNS(=O)(=O)CCNC1CC1,nt,nt,i,nt,32
COc1ccc(-c2cc(OC(=O)c3cccc(Cl)c3)c3c(C)oc(C)c3c(=O)c2)cc1,i,i,nt,i,i
CC(C)OCCCNC(=O)CN1C(=O)COc2ccc(S(=O)(=O)N3CCOCC3)cc21,i,i,nt,i,i
CCOC(=O)C1=C(N)Oc2c(c(=O)[nH]c3ccccc23)C1c1ccccc1 (stereo unspecified),i,i,i,-87,i
CCOC(=O)c1cccc(NC(=O)c2cn(-c3cccc(OC)c3)c(=O)c3ccccc23)c1,i,i,nt,i,i
Cc1cccn2c(=O)c3cc(C(=O)NCCN4CCOCC4)c(=N)n(CCCN4CCOCC4)c3nc12,i,i,i,i,i
C=CCSc1nnc(NC(=O)COc2ccc3ccccc3c2)s1,i,i,-66,i,i

# Screens as filed in PubChem BioAssay.
